Z-score data for 15 compounds are collected here from PubChem BioAssay.

Calls of active or inactive are those of the source.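 Rule for the calls: active = z-score of at least 1.8 in each of two replicates, scored against plate mean and spread of sample wells; inactive = the rest.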

This test in a line: viability rescue of complex I mutant cybrids, primary screen, cell-based, galactose medium, ATP luminescence (AID 1645843).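 Note: positive z means more ATP and so rescue of galactose-driven cybrid death.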 The settings on record: complex I mutant cybrid cells, 72 h, stronger effect = higher value.
In the case of `CN(CC[C@@H](Oc1ccc(C(F)(F)F)cc1)c1ccccc1)CC(=O)O`, the z-score was 0.395 (inactive).
The value for `O=c1[nH]c(=S)[nH]c(-c2ccccc2)c1Cc1c(O)ccc2ccccc12` was 0.53 (inactive); that for `Nc1nc2c(ncn2[C@@H]2O[C@H](CO)[C@@H](O)[C@@H]2O)c(=O)[nH]1` was 4.94 (active); that for `COc1ccc(/C=C2\COc3ccc(C)cc3C2=O)cc1O` was -1.36 (inactive).
The value for `Cc1cc2c(cc1Cl)N(C(=O)Nc1ccc(Oc3cccnc3C)nc1)CC2` was -1.26 (inactive); that for `CN1Cc2sccc2C(c2ccc(O)c(O)c2)C1` (stereo not given) was -1.25 (inactive); that for `Nc1ccc(-c2ccc3ccccc3n2)cc1` was -1.29 (inactive).
Under `CC(C)c1cccc(C(C)C)c1N1C(=O)c2ccc(O)cc2C1=O` stands 0.3 (inactive).
For `C=C1C[C@@]23CC[C@H]4[C@@](C)(CCC[C@@]4(C)C(=O)O)[C@@H]2CC[C@]1(O)C3`, the z-score is 0.98 (inactive).
The value for `O=C1/C(=C/c2ccsc2)CC/C1=C\c1cccs1` was 1.23 (inactive); that for `Nc1nc(OCC2CCCCC2)c2[nH]cnc2n1` was -0.68 (inactive).
The value for `CCCC(CCC)C(=O)OC1CC2CCC(C1)[N+]2(C)C` (stereo not given) was -0.005 (inactive); that for `CSc1ccccc1N1CCN(CCCCCC(=O)NC2CCCc3ccccc32)CC1` (stereo not given) was -1.29 (inactive); that for `Cc1cc2c(cc1Cl)N(C(=O)Nc1ccnc3ccccc13)CC2` was -0.09 (inactive).
Under `NC[C@@H]1O[C@H](c2ccccc2)Cc2c1ccc(O)c2O` stands -1.3 (inactive).
